This note sets out measurements from PubChem BioAssay (NCI).

Holding throughout (experiment): NCI-60 one-dose screen, 48 h (100 = growth as untreated, 0 = no growth, -100 = all killed)
What all share (settings): 10 µM unless noted

The subject of experiment [1] is T-47D breast.
In experiment [2] the test system is BT-549 breast.
In experiment [3] the test system is MDA-MB-435 melanoma.
Experiment [4] has as its system SW-620 colon.
In experiment [5] the test system is MCF7 breast.
The subject of experiment [6] is HCT-116 colon.
In experiment [7] the test system is HCC-2998 colon.
The subject of experiment [8] is KM12 colon.

Structures are written as SMILES. This is part of a sample that, as a whole, favours compounds with a hit. Of some 83,000 tested, about 20% had one in any assay.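 The test compound was applied at a single concentration to cells in 96-well plates for 48 hours, and percent growth was recorded.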 A number with no mark means an inactive call. Activity calls are given as the source filed them. Rule for the calls: active = growth percent below 10; inactive = the rest.

With `C[n+]1ccc(CCc2c[nH]c3ccccc23)cc1`, the growth in experiment [1] was 72.6%; in experiment [2] it was 98.2%; in experiment [3], 104%; in experiment [4], 100%; in experiment [5], 93.2%; in experiment [6] it was 97.2%. Further, the growth in experiment [7] is 92.6%; in experiment [8] it was 70.8%.
Turning to `COc1ccccc1C(=O)Nc1cccc(NC(=O)c2ccoc2C)c1`, the growth in experiment [1] was 45.1%; in experiment [2] it was 44%; in experiment [3], -15.8% (active); in experiment [4], 28.2%; in experiment [5], 24.6%; in experiment [6], 15.3%. Besides, the growth in experiment [7] was 67.2%; in experiment [8], 21.1%.
Take `COc1cc(/C=C2\CN(S(=O)(=O)c3ccccc3)C/C(=C\c3cc(CN4CCCCC4)c(O)c(OC)c3)C2=O)cc(CN2CCCCC2)c1O`: the growth in experiment [1] was 89.2%; in experiment [2], -39.9% (active); in experiment [3], -88.6% (active); in experiment [4] it was -74.5% (active); in experiment [5], -51.9% (active); in experiment [6], -67.4% (active). For the same molecule, the growth in experiment [7] is -68% (active); in experiment [8] it was -87.1% (active).
For `CS(=O)(=O)c1nnc(-c2ccccc2)s1`, the growth in experiment [1] was 44.4%; in experiment [2] it was 105%; in experiment [3], 96.5%; in experiment [4], 84.8%; in experiment [5], 77.8%; in experiment [6] it was 45.1%. For the same molecule, the values for the growth in experiment [7] and in experiment [8] were 103% and 92.7%, respectively.
For `CN1CCN(C(=S)SCCCCOc2cc(=O)oc3ccccc23)CC1`, the growth in experiment [1] was 55.6%; in experiment [2], 81.3%; in experiment [3], 96.7%; in experiment [4] it was 100%; in experiment [5], 78.6%; in experiment [6], 86.8%. Further, the growth in experiment [7] is 98.1%; in experiment [8], 85.4%.
As to `O=C1/C=C/[C@@H](O)[C@@H]2C[C@@H](O)C[C@H]2/C=C/CCC[C@@H](O)CCO1`, the growth in experiment [1] was 116%; in experiment [2] it was 109%; in experiment [3], 87.9%; in experiment [4], 106%; in experiment [5], 95.1%; in experiment [6], 111%. Further, the growth in experiment [7] was 100%; in experiment [8], 77.1%.
With `Cc1ccc(N2C(=O)CCC2=O)cc1`, the growth is 105% in experiment [1]; 80.6% in experiment [2]; 102% in experiment [3]; 96.1% in experiment [4]; 94.6% in experiment [5]; 92.9% in experiment [6]. For the same molecule, the growth in experiment [7] is 108%; in experiment [8] it was 103%.
In the case of `CO[C@H](C(=O)[C@@H](O)[C@@H](C)O)[C@@H]1Cc2cc3cc(O[C@H]4C[C@@H](O[C@H]5C[C@@H](O)[C@H](O)C(C)O5)[C@H](O)C(C)(O)O4)cc(O)c3c(O)c2C(=O)[C@H]1O[C@H]1C[C@@H](O[C@H]2C[C@@H](O[C@H]3C[C@@H](OC)[C@H](O)C(C)O3)[C@@H](O)C(C)O2)[C@H](O)C(C)O1` (stereo not given in full), the growth in experiment [1] is 13.5%; in experiment [2], 4.37% (active); in experiment [3], 24.8%; in experiment [4] it was 34%; in experiment [5], 6.89% (active); in experiment [6], 6.03% (active). The growth in experiment [7] is 39.9%; in experiment [8] it was 14.9%.
`CCCCCCCCCCCCCCCCCC1=NC(C)(C)CN1CC(C)O` (stereo not given): the growth is 72.6% in experiment [1]; 101% in experiment [2]; 50.9% in experiment [3]; 3.6% (active) in experiment [4]; 42.4% in experiment [5]; 7.84% (active) in experiment [6]. The growth was 75.3% in experiment [7] and 44.1% in experiment [8].
On to `COc1ccc(/C=C(/c2ccccc2)[N+](=O)[O-])c(OC)c1`, for which the growth was -6.78% (active) in experiment [1]; -17.7% (active) in experiment [2]; -21.6% (active) in experiment [3]; -71.3% (active) in experiment [4]; 3.58% (active) in experiment [5]; -42.8% (active) in experiment [6]. Also, the growth in experiment [7] was -71.4% (active); in experiment [8] it was -32.4% (active).
As to `O=C(Cc1ccccc1)Nc1cccc(N=Cc2ccccc2O)c1`, the growth is 91.8% in experiment [1]; 115% in experiment [2]; 97.8% in experiment [3]; 109% in experiment [4]; 94.4% in experiment [5]; 108% in experiment [6]. Also, the results for the growth in experiment [7] and in experiment [8] were 106% and 98.1%, respectively.
As to `Cc1cccc[n+]1C1c2ccccc2-c2ccccc21`, the growth in experiment [1] was 60.8%; in experiment [2] it was 86.8%; in experiment [3] it was 102%; in experiment [4], 103%; in experiment [5] it was 95.1%; in experiment [6] it was 78.5%. Besides, the values for the growth in experiment [7] and in experiment [8] were 105% and 101%, respectively.
For `C=C(C)[C@@H]1CCC[C@]2(C(=O)N3CCN(C)CC3)CC[C@]3(C)[C@@H](CC[C@@H]4[C@@]5(C)CC/C(=N\NC(=O)c6ccncc6)C(C)(C)[C@@H]5CC[C@]43C)[C@@H]12`, the growth was 87.7% in experiment [1]; 105% in experiment [2]; 81.8% in experiment [3]; 81.2% in experiment [4]; 50.7% in experiment [5]; 97.8% in experiment [6]. Further, the growth in experiment [7] was 105%; in experiment [8], 85.4%.
Consider `N#C/C(=C\C=C\c1ccc(-c2cc(Cl)ccc2Cl)o1)c1nc2ccccc2s1`, for which the growth in experiment [1] was 84.8%; in experiment [2], 104%; in experiment [3], 102%; in experiment [4], 98.1%; in experiment [5] it was 83.3%; in experiment [6], 96.6%. The growth was 102% in experiment [7] and 106% in experiment [8].
Regarding `O=C(CC(=O)Nc1cccc(C(=O)O)c1)Nc1cccc(C(=O)O)c1`, the growth is 92.4% in experiment [1]; 98.8% in experiment [2]; 87.4% in experiment [3]; 90% in experiment [4]; 101% in experiment [5]; 94.3% in experiment [6]. For the same molecule, the growth was 102% in experiment [7] and 112% in experiment [8].
